Holding throughout (assay): DAPPL (digital affinity profiling via proximity ligation, sequencing); 10 mM Tris-HCl pH 7.5, 50 mM NaCl, 1 mM DTT, 4% glycerol, room temperature, 30 min; GST-TFs on glutathione beads, 16-mer random dsDNA library, 0.1% formaldehyde crosslink after washing; high values mean tight binding
One assay deals with T1, FLI1 (Homo sapiens, UniProt Q01543 1-452).
T1 sequence: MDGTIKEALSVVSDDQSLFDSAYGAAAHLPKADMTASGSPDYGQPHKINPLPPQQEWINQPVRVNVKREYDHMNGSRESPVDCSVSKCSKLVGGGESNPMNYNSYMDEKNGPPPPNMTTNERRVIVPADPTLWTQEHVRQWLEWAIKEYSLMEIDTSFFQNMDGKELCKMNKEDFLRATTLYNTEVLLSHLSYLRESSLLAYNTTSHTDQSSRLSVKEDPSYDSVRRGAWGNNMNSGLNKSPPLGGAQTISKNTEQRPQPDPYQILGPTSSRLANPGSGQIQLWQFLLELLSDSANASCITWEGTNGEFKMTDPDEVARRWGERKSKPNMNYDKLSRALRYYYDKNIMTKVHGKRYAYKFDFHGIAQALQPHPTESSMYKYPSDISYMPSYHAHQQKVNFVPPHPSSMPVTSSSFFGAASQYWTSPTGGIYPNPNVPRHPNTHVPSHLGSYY
The following applies: protein: recombinant; tags: N-terminal GST; dsDNA, one strand shown. The method in brief:
(§1)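 Pools were built from human transcription factors expressed in yeast as GST fusions, captured on glutathione beads and DNA-barcoded, along with a tag-only sample. Incubation with 200 nmole of a 16-mer random double-stranded DNA library lasted 30 min at room temperature in Tris/NaCl/DTT/glycerol buffer, and was followed by washing, 0.1% formaldehyde crosslinking, proximity ligation, PCR amplification and Illumina NextSeq500 sequencing. Binding signal is the quotient of each hexamer's read frequency for a factor and its frequency for the tag-only sample.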

For another assay, the target named is T2, ELK1 (Homo sapiens, UniProt P19419 1-428).
T2 sequence: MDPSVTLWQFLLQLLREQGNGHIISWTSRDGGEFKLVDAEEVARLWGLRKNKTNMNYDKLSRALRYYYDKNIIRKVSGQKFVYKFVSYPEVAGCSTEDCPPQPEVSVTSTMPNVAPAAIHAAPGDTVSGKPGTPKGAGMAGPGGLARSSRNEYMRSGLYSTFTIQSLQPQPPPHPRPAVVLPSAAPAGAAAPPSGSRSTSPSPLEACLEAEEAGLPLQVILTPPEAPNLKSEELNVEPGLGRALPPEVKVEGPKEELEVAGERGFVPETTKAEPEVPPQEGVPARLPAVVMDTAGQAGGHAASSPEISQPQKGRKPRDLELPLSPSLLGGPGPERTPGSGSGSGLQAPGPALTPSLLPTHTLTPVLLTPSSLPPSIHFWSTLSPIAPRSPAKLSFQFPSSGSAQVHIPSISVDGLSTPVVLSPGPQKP
The following applies: protein: recombinant; tags: N-terminal GST; dsDNA, one strand shown. The method, boiled down: as §1

The next assay addresses T3, GABPA (Homo sapiens, UniProt Q06546 1-454).
T3 sequence: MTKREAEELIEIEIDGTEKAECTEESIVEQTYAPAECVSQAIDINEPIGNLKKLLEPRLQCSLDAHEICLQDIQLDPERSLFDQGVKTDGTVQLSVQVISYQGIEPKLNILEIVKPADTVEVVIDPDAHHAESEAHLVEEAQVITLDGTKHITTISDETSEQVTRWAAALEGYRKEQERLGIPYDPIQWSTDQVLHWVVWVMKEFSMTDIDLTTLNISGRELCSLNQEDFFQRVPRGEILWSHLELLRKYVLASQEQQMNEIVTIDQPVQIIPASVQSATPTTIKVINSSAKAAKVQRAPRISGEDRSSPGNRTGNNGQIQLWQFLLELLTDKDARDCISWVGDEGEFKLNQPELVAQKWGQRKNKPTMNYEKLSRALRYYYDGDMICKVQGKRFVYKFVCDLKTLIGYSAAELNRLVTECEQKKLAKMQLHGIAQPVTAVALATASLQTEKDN
To be noted: protein: recombinant; tags: N-terminal GST; dsDNA, one strand shown. The method, boiled down:
as §1

For the next assay, the target named is T4, ERG (Homo sapiens, UniProt P11308 1-479).
T4 sequence: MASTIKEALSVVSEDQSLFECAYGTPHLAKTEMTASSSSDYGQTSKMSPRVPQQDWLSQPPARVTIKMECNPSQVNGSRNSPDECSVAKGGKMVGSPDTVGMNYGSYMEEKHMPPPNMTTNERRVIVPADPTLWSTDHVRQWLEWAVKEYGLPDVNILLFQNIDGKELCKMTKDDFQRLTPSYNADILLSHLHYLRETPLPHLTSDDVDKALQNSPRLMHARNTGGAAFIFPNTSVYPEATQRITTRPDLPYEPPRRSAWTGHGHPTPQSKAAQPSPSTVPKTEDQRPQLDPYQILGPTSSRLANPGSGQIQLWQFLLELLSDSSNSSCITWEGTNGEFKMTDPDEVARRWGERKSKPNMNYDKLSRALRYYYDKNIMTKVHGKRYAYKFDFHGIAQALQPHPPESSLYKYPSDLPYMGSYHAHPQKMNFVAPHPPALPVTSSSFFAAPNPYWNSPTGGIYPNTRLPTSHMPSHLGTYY
To be noted: protein: recombinant; tags: N-terminal GST; dsDNA, one strand shown. The method, boiled down:
as §1

In a further assay the target is ELF1 (Homo sapiens, UniProt P32519 1-619). To be noted: protein: recombinant; tags: N-terminal GST; dsDNA, one strand shown. The method in brief: as §1
Chain of ELF1 (P32519 whole entry): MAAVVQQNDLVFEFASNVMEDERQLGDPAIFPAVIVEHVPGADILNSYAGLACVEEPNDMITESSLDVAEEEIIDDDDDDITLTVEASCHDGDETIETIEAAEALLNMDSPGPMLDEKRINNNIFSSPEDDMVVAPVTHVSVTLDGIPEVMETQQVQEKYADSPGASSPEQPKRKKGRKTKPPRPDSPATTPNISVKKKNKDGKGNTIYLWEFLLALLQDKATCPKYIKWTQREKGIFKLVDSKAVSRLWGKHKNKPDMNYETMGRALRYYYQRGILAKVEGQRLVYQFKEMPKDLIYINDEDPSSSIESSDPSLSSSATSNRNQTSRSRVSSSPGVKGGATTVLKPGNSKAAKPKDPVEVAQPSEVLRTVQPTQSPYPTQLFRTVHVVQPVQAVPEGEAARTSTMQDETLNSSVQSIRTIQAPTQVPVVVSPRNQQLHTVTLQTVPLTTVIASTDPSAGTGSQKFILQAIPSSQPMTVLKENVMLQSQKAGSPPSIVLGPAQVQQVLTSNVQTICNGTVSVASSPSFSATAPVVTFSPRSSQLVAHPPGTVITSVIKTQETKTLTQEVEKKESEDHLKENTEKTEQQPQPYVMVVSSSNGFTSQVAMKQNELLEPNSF
Another assay addresses T5, EHF (Homo sapiens, UniProt Q9NZC4 1-300).
T5 sequence: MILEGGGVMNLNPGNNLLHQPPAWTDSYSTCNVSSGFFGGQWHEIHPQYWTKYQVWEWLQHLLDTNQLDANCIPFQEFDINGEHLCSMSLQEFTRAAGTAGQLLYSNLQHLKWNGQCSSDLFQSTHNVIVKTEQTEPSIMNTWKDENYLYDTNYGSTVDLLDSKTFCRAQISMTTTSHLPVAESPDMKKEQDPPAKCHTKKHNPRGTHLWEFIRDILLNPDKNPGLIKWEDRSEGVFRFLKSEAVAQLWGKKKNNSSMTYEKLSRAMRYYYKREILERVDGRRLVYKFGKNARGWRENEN
To be noted: protein: recombinant; tags: N-terminal GST; dsDNA, one strand shown. The method in brief:
as §1

For another assay, the target named is SPI1 (Homo sapiens, UniProt P17947 1-270). To be noted: protein: recombinant; tags: N-terminal GST; dsDNA, one strand shown. The method, boiled down:
as §1

Another assay has as its target SPIB (Homo sapiens, UniProt Q01892 1-262). To be noted: protein: recombinant; tags: N-terminal GST; dsDNA, one strand shown. The method in brief:
as §1

The target of another assay is T6, ELK3 (Homo sapiens, UniProt P41970 1-407).
T6 sequence: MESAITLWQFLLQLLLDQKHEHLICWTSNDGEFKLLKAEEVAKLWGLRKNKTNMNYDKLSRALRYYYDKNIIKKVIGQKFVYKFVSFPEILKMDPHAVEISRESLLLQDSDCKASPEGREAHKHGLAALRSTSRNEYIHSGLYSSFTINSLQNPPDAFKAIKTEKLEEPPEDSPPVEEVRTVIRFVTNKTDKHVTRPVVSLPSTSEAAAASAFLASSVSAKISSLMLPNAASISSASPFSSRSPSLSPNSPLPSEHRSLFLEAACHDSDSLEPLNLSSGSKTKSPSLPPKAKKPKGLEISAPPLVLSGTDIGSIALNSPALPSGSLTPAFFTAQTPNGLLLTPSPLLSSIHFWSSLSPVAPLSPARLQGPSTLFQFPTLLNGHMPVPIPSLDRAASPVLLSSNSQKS
The following applies: protein: recombinant; tags: N-terminal GST; dsDNA, one strand shown. The method in brief:
as §1

The target of the next assay is T7, FEV (Homo sapiens, UniProt Q99581 1-238).
T7 sequence: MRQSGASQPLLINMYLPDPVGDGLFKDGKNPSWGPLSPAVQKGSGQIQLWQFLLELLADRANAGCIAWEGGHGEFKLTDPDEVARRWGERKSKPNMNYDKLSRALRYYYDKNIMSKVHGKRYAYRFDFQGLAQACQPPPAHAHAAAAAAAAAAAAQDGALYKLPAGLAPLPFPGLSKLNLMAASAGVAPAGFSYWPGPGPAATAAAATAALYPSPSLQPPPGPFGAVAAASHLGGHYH
To be noted: protein: recombinant; tags: N-terminal GST; dsDNA, one strand shown. The method, boiled down:
as §1

The target of another assay is ETV5 (Homo sapiens, UniProt P41161 1-510). The following applies: protein: recombinant; tags: N-terminal GST; dsDNA, one strand shown. The method in brief: as §1
Chain of ETV5 (P41161 whole entry): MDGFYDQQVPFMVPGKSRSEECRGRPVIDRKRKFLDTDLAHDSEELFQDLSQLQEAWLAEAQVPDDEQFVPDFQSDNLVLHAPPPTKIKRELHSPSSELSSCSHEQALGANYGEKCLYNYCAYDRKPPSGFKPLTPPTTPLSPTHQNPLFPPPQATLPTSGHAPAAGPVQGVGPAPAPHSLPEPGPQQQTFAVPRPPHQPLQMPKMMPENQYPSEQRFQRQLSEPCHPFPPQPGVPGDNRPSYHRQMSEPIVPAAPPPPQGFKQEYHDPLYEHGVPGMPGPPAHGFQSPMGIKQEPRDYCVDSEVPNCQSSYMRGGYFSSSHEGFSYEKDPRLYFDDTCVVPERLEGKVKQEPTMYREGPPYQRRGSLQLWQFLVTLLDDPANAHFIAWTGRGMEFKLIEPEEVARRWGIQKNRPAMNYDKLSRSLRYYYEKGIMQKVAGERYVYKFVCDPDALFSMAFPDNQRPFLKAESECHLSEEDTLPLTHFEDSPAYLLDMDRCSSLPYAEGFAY
In the next assay the target is HSF1 (Homo sapiens, UniProt Q00613 1-529). The following applies: protein: recombinant; tags: N-terminal GST; chain copies: 3; dsDNA, one strand shown. The method, boiled down:
as §1

Another assay addresses T8, SPIC (Homo sapiens, UniProt Q8N5J4 1-248).
T8 sequence: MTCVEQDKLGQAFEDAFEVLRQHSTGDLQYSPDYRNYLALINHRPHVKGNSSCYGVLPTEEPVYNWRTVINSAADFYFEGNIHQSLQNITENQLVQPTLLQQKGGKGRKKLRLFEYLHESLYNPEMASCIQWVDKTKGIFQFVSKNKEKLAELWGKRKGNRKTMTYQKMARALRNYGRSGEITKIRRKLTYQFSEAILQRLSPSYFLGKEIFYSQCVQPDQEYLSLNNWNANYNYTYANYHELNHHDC
To be noted: protein: recombinant; tags: N-terminal GST; dsDNA, one strand shown. The method, boiled down: as §1

A further assay concerns the target ELF4 (Homo sapiens, UniProt Q99607 1-663). To be noted: protein: recombinant; tags: N-terminal GST; dsDNA, one strand shown. The method, boiled down:
as §1

The target in another assay is T9, ELK4 (Homo sapiens, UniProt P28324-2 1-405).
T9 sequence: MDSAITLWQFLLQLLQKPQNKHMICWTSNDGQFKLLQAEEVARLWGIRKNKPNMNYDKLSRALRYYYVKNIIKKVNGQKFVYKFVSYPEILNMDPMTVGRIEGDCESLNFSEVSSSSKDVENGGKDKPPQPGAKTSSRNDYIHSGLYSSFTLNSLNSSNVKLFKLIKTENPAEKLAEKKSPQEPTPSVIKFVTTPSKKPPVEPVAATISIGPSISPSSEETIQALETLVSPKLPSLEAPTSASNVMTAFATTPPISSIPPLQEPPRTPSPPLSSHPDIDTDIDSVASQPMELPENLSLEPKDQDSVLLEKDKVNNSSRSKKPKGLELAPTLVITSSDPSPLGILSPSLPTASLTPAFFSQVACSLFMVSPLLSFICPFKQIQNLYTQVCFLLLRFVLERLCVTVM
The following applies: protein: recombinant; tags: N-terminal GST; dsDNA, one strand shown. The method in brief:
as §1

In a further assay the target is T10, ETV2 (Homo sapiens, UniProt O00321 1-342).
T10 sequence: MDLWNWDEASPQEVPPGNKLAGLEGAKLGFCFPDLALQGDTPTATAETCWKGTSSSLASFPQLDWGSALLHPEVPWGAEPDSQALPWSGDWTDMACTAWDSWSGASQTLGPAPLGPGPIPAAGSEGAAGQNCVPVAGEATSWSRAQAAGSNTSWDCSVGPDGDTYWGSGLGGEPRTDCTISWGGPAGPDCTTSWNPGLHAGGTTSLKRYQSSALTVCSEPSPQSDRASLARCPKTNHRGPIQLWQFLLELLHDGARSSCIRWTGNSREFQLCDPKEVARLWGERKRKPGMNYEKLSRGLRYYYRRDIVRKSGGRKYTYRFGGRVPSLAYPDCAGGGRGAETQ
To be noted: protein: recombinant; tags: N-terminal GST; dsDNA, one strand shown. The method in brief: as §1

The next assay addresses T11, ELF3 (Homo sapiens, UniProt P78545 1-371).
T11 sequence: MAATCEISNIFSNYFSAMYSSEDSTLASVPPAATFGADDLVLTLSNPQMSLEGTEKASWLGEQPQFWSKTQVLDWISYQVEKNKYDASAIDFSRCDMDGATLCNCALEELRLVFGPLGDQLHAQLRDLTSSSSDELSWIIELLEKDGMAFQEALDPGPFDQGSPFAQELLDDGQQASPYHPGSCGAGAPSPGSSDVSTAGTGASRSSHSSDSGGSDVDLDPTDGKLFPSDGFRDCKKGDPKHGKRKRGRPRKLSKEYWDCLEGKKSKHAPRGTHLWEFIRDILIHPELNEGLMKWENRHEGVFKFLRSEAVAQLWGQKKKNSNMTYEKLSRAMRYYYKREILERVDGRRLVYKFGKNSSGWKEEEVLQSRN
The following applies: protein: recombinant; tags: N-terminal GST; dsDNA, one strand shown. The method, boiled down: as §1

The target in a further assay is CRX (Homo sapiens, UniProt O43186 1-299). To be noted: protein: recombinant; tags: N-terminal GST; dsDNA, one strand shown. The method, boiled down: as §1
Chain of CRX (O43186 whole entry): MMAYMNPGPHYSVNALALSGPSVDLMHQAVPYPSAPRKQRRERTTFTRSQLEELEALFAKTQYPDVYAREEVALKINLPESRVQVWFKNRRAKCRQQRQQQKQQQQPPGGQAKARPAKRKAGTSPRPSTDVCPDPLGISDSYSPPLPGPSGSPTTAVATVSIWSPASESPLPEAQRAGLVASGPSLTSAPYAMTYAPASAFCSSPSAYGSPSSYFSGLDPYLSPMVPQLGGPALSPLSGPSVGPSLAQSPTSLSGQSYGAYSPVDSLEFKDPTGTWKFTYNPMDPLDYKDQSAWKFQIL
The next assay concerns the target ETV1 (Homo sapiens, UniProt P50549 1-477). The following applies: protein: recombinant; tags: N-terminal GST; dsDNA, one strand shown. The method in brief: as §1

Chain of ETV1 (P50549 whole entry): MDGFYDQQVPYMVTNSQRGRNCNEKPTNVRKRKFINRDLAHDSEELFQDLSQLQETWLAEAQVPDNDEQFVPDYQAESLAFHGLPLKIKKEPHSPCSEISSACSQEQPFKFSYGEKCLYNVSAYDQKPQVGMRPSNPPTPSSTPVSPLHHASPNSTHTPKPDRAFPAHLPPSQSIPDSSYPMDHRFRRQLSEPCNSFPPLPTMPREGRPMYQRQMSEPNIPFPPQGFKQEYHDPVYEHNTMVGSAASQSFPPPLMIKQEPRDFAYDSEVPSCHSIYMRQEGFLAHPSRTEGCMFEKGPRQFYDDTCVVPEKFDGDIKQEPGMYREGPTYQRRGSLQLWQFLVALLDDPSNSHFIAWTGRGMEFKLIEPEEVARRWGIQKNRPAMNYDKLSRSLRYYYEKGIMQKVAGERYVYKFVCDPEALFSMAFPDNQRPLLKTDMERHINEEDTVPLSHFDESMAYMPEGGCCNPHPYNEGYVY
Chain of HSF1 (Q00613 whole entry): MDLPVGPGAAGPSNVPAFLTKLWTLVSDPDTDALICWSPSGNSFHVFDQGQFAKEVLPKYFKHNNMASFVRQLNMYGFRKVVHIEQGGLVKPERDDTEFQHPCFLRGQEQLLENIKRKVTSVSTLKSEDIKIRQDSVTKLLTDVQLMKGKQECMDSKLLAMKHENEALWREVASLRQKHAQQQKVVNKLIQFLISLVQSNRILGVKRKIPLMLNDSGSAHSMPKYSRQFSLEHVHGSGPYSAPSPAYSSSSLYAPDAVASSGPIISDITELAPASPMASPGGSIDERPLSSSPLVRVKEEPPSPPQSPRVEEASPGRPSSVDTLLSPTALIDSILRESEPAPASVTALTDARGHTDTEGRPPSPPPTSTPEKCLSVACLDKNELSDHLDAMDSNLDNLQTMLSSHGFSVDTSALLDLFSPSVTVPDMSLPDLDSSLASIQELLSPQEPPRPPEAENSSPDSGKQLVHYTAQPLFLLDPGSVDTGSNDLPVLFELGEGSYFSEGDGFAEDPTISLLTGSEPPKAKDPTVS
Chain of ELF4 (Q99607 whole entry): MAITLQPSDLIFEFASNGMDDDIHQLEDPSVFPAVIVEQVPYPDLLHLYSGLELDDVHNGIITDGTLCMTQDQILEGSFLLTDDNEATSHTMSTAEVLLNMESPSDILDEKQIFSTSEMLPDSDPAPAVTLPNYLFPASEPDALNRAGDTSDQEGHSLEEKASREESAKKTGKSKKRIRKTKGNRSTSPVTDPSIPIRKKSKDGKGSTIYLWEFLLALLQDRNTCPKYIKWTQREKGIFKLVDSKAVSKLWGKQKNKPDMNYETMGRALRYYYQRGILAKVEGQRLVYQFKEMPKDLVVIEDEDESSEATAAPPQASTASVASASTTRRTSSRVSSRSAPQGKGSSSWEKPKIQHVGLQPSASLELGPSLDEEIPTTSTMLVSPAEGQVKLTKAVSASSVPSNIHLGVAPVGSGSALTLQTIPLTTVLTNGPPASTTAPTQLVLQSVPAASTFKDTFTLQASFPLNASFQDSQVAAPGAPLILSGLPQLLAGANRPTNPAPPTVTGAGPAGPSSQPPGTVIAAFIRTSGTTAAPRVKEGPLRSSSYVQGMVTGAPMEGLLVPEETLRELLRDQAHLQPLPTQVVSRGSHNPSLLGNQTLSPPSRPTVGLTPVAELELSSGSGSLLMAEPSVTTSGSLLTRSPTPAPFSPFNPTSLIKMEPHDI
Chain of SPIB (Q01892 whole entry): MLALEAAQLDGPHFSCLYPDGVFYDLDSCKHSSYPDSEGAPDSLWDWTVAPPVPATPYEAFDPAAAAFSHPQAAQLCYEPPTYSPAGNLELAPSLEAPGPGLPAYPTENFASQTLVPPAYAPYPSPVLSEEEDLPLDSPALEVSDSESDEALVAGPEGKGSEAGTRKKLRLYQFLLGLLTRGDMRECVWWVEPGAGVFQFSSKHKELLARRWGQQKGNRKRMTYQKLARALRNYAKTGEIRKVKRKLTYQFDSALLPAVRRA

On to TGTTAC, for which the binding signal in the assay with FLI1 is 1.49 fold enrichment (6-mer frequency, TF over GST control); with ELK1 it was 1.55 fold enrichment (6-mer frequency, TF over GST control); with GABPA it was 1.39 fold enrichment (6-mer frequency, TF over GST control); with ERG, 1.49 fold enrichment (6-mer frequency, TF over GST control); in the assay with ELF1, 1.43 fold enrichment (6-mer frequency, TF over GST control); with EHF, 1.53 fold enrichment (6-mer frequency, TF over GST control). Moreover, the binding signal was 1.36 fold enrichment (6-mer frequency, TF over GST control) with SPI1; 1.43 fold enrichment (6-mer frequency, TF over GST control) with SPIB; 1.53 fold enrichment (6-mer frequency, TF over GST control) with ELK3; 1.4 fold enrichment (6-mer frequency, TF over GST control) with FEV; 1.47 fold enrichment (6-mer frequency, TF over GST control) with ETV5; 1.12 fold enrichment (6-mer frequency, TF over GST control) in the assay with HSF1. For the same sequence, the binding signal with SPIC was 1.42 fold enrichment (6-mer frequency, TF over GST control); with ELF4 it was 1.47 fold enrichment (6-mer frequency, TF over GST control); in the assay with ELK4 it was 1.51 fold enrichment (6-mer frequency, TF over GST control); in the assay with ETV2, 1.58 fold enrichment (6-mer frequency, TF over GST control); in the assay with ELF3, 1.39 fold enrichment (6-mer frequency, TF over GST control); with CRX, 1.19 fold enrichment (6-mer frequency, TF over GST control). Further, in the assay with ETV1, the binding signal was 1.4 fold enrichment (6-mer frequency, TF over GST control).

Source of the values: article PMC7862700, “An all-to-all approach to the identification of sequence-specific readers for epigenetic DNA modifications on cytosine”.
